Screening data: PubChem BioAssay, University of Kansas High Throughput Screening Laboratory
mHTT-CaM PPI inh: mutant huntingtin-calmodulin interaction inhibitors – biochemical, AlphaScreen, primary screen. P42858. inhibition, % at 15 µM. actives 3.6% (n = 190,000). AlphaScreen His-mHTT/GST-CaM binding, luminescence
Pf apPOL block: Pf-apPOL inhibitors, biochemical, fluorescence; Recombinant Pf-apPOL, molecular beacon fluorescence, 1.5 h; inhibition, % at 10 µM; actives 0.25% (n = 210,000); AID 1794808, 2022
Hits are given with their value; – = inactive; · = no result given; ! = not confirmed by another sample. The list is not random: actives were taken first. Their share in the collection is about 3.6%. Rule as the data show it: active = inhibition above about 50%; inactive = the rest.

SMILES | mHTT-CaM PPI inh | Pf apPOL block
COc1cc(C2(c3ccc(O)c(OC)c3)C(=O)Nc3c(C)cc(Br)cc32)ccc1O | 60 | –
Cc1cccc(N2CCN(CCNC(=O)C3CCN(c4ccncc4)CC3)CC2)c1C | – | –
COC(=O)c1ccc(C(=O)N(CCn2cccn2)c2nc3c(C)cc(C)cc3s2)cc1 | 100.1 | –
COc1ncccc1CN(C)C(=O)c1ccc(C(F)(F)F)s1 | – | –
COc1ccc(CNC(=O)c2cc3c(n2C)CCN(Cc2ccccc2)C3)cc1OC | – | –
COc1ccc(OC)c(C2Oc3c(OC)cccc3C3CC(c4cccs4)=NN32)c1 (stereo unspecified) | – | –
COc1ccc(CN2COc3ccc4c(c3C2)OC(=Cc2ccco2)C4=O)cc1OC | 53.1 | –
O=[N+]([O-])c1ccccc1C1Nc2c(cccc2[N+](=O)[O-])C2C=CCC21 (stereo unspecified) | 65.0 | –
CCOc1ccc(CN2CCOCC2)cc1 | – | –
Oc1ccc2ccccc2c1SSc1c(O)ccc2ccccc12 | 100.3 | –
O=C1OC(c2ccc3c(c2)OCO3)=N/C1=C\c1ccc(-c2ccc(Cl)cc2)o1 | – | –
Cc1ccc(NS(=O)(=O)c2ccc3c4c(cccc24)C(=O)N3)c(C)c1 | – | –
Cc1ccc(NC(=O)CSc2nnc(-c3ccco3)c(-c3ccco3)n2)cc1C | 93 | –
COc1ccccc1CC(=O)NCCc1ccccc1 | 63 | –
Cc1ccc(NC(=O)CCS(=O)(=O)c2ccc(Br)cc2)nc1 | – | –
COc1ccc(NC(=O)c2cc3c(n2C)CCN(Cc2ccc(C)cc2)C3)cc1OC | 50 | –
COc1ccc2c(c1)CN(c1ccccc1I)CO2 | – | –
Cc1nc(C(=O)NCc2ccco2)c(C)n1C1CCN(S(C)(=O)=O)CC1 | – | –
CC1Cn2cc(-c3ccc([N+](=O)[O-])cc3)nc2S1 (stereo unspecified) | – | 51
O=c1oc2ccc([N+](=O)[O-])cc2cc1-c1nnc(NCc2ccccc2)s1 | – | –
Cc1cccc(COC[C@H](CC(C)C)N2CCN(C(=O)c3ccc(C(F)(F)F)cc3)CCC2=O)c1 | 90 | –
COc1ccccc1NC(=O)N1CCC(CNC(=O)c2cc(C)cs2)CC1 | – | –
Cc1ccc(F)cc1S(=O)(=O)N1CCCC(C)(C(=O)NCc2ccc(F)cc2)C1 (stereo unspecified) | – | –
Cc1noc(C)c1-n1sc(=O)n(-c2ccc(F)cc2)c1=O | · | 73.3
N#CC1=C(N)OC2=C(C(=O)CC(c3ccccc3)C2)C1c1ccc(Cl)cc1Cl (stereo unspecified) | 68.8 | –
SMILES | mHTT-CaM PPI inh | Pf apPOL block
Cc1cc(=O)oc2c3c(ccc12)OCN(c1ccc(Cl)cc1)C3 | – | –
CSCCC(NC(=O)C1CCC(C)CC1)C(=O)Nc1ccc(C)cn1 (stereo unspecified) | – | –
COc1ccc(CCNC(=O)CN2N=C(c3ccc(Cl)cc3)CCC2=O)cc1OC | – | –
Cc1cc(C)cc(N2C(=O)CSC2c2ccccc2[N+](=O)[O-])c1 (stereo unspecified) | – | –
C=CCN1C(=O)C(=O)c2cc(Br)ccc21 | – | –
O=C(O)c1ncnc2nc[nH]c12 | 99.1 | ·
Cc1ccc(-n2cc(-c3ccc(F)cc3)[nH]c2=O)cc1F | – | –
CN(CCCNC(=O)C1CCCN(C(=O)c2cccc(Cl)c2)C1)c1ccccc1 (stereo unspecified) | – | –
COc1ccc(Cl)cc1NC(=O)c1c(NCc2ccncc2)sc2c1CCC(C)C2 (stereo unspecified) | 73 | –
CC(=O)NCc1csc(C2CCCN(S(=O)(=O)Cc3ccccc3)C2)n1 (stereo unspecified) | – | –
Cc1ccc(CN2CCc3nc(N4CCN(c5ccccc5)CC4)ncc3C2)cc1 | – | –
Cc1cccc(S(=O)(=O)N2CCCC(C)(C(=O)NCc3ccccc3)C2)c1 (stereo unspecified) | – | –
Cc1nc(O)c(C(c2cccc([N+](=O)[O-])c2)c2c(O)nc(C)[nH]c2=O)c(=O)[nH]1 | – | –
O=C(NC1CC1)c1ccc(OCC2CCCN2C(=O)c2ccc(Cl)cc2)cc1 (stereo unspecified) | – | –
COc1ccccc1-n1cnc2cc(NCc3ccc(Cl)cc3)ccc21 | 80.0 | –
COc1cc(Cl)c(C)cc1NC(=O)c1cccnc1 | – | 97
C[n+]1ccc(NC(=O)C(O)(c2ccccc2)c2ccccc2)cc1 | – | –
CCn1c(C2CCN(C(=O)NC)C2)nc2ccncc21 (stereo unspecified) | – | –
Brc1ccc(-n2nnnc2C=CN2CCOCC2)cc1 | · | –
COC(=O)c1sc2scc(C)c2c1C | · | 64!
CCCc1noc(-c2cc(-c3ccc(F)cc3)nc3ccccc23)n1 | – | –
Cc1ccc(C2=N/C(=C\c3cccc(Br)c3)C(=O)O2)cc1[N+](=O)[O-] | 51 | –
COc1ccc(-c2c(C)oc3c(CN4CCC(C)CC4)c(O)ccc3c2=O)cc1 | – | –
Cc1ccn2c(NC(=O)C(C)C)c(-c3cccc(F)c3)nc2c1 | – | –
CCc1nnc(NS(=O)(=O)c2ccc(NC(=O)CCSc3ccccc3)cc2)s1 | – | –
SMILES | mHTT-CaM PPI inh | Pf apPOL block
CCn1cc2c3c(cccc31)CN(C(=O)Nc1cccc(F)c1C)CC2 | – | –
NC(=O)Cc1nc2ccccc2[nH]1 | – | 96.7
O=C(CSc1cccc2cccnc12)Nc1nc2ccccc2s1 | – | –
COc1cc2c(cc1OC)C(c1cccc(Cl)c1Cl)CC(=O)N2 (stereo unspecified) | – | –
C=CCNCCOc1ccc(Br)cc1C | 54 | –
COc1ccccc1CNS(=O)(=O)c1ccc(F)c(C(=O)Nc2ccccc2OC)c1 | – | –
COc1cc(C2Oc3ccccc3C=C2[N+](=O)[O-])ccc1OCc1ccccc1 (stereo unspecified) | – | –
CCNC(=O)C1CCN(c2cccc3ccccc23)C1=O (stereo unspecified) | – | –
COc1ccc(C(=O)Nc2cccc(Cl)c2)cc1OC | – | –
CC1=NN(c2ccc(Cl)c(Cl)c2)C(=O)/C1=C/c1ccc(-c2ccc3c(c2)C(=O)OC3)o1 | – | –
Cc1cccc(NC(=O)Cc2nc(-c3ccccc3)n[nH]2)c1C | – | –
CCN(CC)Cc1c(O)ccc2c1OC(=Cc1ccc(Br)cc1)C2=O | 57.5 | –
CCCC1(CO)CCCN1C(=O)c1ccc2cc[nH]c2c1 (stereo unspecified) | 55 | –
CCN1CCN(c2ncc3c(n2)CCN(Cc2cccc(Br)c2)C3)CC1 | 57 | –
O=C(c1ccc(S(=O)(=O)N2CCCCC2)cc1)N1CCCCC1 | – | –
O=C(Nc1ccc(Cl)cc1)c1cc(S(=O)(=O)NC2CCCC2)ccc1F | – | –
CCOc1ccc(-n2sc3c(c2=S)-c2ccc(OC)cc2NC3(C)C)cc1 | 94 | ·
COc1cccc(C2=N/C(=C\c3ccccc3OC)C(=O)N2c2ccc(Cl)c([N+](=O)[O-])c2)c1 | – | –
O=C(Nc1ccc(Cl)c(Cl)c1)c1ccc(F)c(S(=O)(=O)NC2CCCC2)c1 | 65 | –
Cc1ccc(O)c(N=Cc2ccc(Cl)c([N+](=O)[O-])c2)c1 | – | –
Cc1cc(O)c(C(c2ccc3c(c2)OCO3)c2c(O)cc(C)oc2=O)c(=O)o1 | – | –
Cc1cc(=O)[nH]c(-n2nc(C)cc2NC(=O)c2snnc2C)n1 | – | –
Cc1ccc(C)c(C2CC(c3ccc(F)cc3)=NN2C(=O)CN2CCOCC2)c1 (stereo unspecified) | 50 | –
c1ccc(-c2cn3nc4c(nc3n2)[nH]c2ccccc24)cc1 | – | ·
